Measurements: PubChem BioAssay AID652067 (The Scripps Research Institute Molecular Screening Center, 2013)
About 5,400 (1.5%) of roughly 370,000 compounds were called active.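 The calls were made as follows: active = activation above the mean of all tested compounds plus 3 SD (cut at about 5.5% in these data); inactive = the rest.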 The list comes from a sample in which actives are over-represented; it also holds similar structures and randomly drawn compounds.

tested on: DAF-12 nuclear receptor (Haemonchus contortus); assay: H. contortus DAF-12 nuclear receptor activators, primary screen, cell-based, luminescence, HEK293, lit1-tk-luc reporter (AID 652067); conditions: HEK293 hcDAF-12 lit1-tk-luc reporter, at 6.8 µM, stronger effect = higher value, 0% DMSO, 100% Δ7-dafachronic acid;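 also: 100% = response to 3 µM Δ7-dafachronic acid high control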

Structure (SMILES)	activation
COc1cc2ccccc2cc1C(=O)Nc1ccccc1C	10.1% (active)
COC(=O)[C@]12C[C@H](CC(=O)NCCC(C)C)C(=O)N(CCc3ccc(OC)c(OC)c3)C1=C[C@H](C(C)(C)C)O[C@@H]2C	-0.99% (inactive)
N#CC(=C1SC=CS1)c1nc(-c2ccccc2)cs1	5.72% (active)
COCCN1CCn2c(nc3cc(NS(C)(=O)=O)ccc32)C1	0.72% (inactive)
N=c1c2c3c(sc2nc2n1CCCCC2)CCCC3	0.65% (inactive)
Cc1ccc(N/C=C/C(=O)c2ccccc2)cc1C	15% (active)
O=C(O)CCCC(=O)Nc1ccccc1-n1ccnc1	-1.24% (inactive)
Cc1nnc(SCC(=O)N2CCN(c3ccccc3)CC2)n1-c1ccccc1	6.51% (active)
COC(=O)C[C@@H]1CC[C@@H]2[C@H](COc3ccc(NC(=O)c4cccc(F)c4)cc3C(=O)N2C)O1	-2.02% (inactive)
CC(=O)C1(C(=O)Nc2nccs2)CC(c2ccccc2C(F)(F)F)=NO1 (centres undefined)	-0.69% (inactive)
Cc1ccc(C(=O)NCC(=O)O)s1	-0.44% (inactive)
Fc1ccc2nc(Nc3nc4c(s3)CCCC4)sc2c1	10% (active)
CC1CCN(C(=O)c2ncn3c2C(=O)N[C@@H](C)C3)CC1	-0.73% (inactive)
COc1ccc(CNC(=O)COc2ccccc2C(=O)c2cnn(-c3ccccc3)c2)cc1OC	3.06% (inactive)
COc1ccc(OCc2cc(C(=O)N3CCCC3)no2)c2ccccc12	10.3% (active)
FC(F)(F)Oc1ccc(-c2cn3cccnc3n2)cc1	0.45% (inactive)
Cc1cccc(NC(=O)c2cccc(C(=O)Nc3cccc(C)c3C)n2)c1C	0.52% (inactive)
COc1ccc(-c2cc(C3CCN(c4ncccc4[N+](=O)[O-])CC3)[nH]n2)cc1	-1.95% (inactive)
COc1ccccc1C(=O)N1O[C@]23C=C[C@]14C[C@@H](O)CC[C@]4(C)C2CC[C@]1(C)[C@@H]([C@H](C)/C=C/[C@H](C)C(C)C)CC[C@H]13 (some centres undefined)	0.11% (inactive)
Cc1ccc2cc(/C=N/Nc3ccc(C(=O)O)cc3)c(Cl)nc2c1	10.2% (active)
O=C(NNC(=O)c1ccccc1O)c1ccccc1O	5.92% (active)
CC(C)C(=O)Nc1ccc2c(c1)oc1ccccc12	6.7% (active)
COc1cccc(-n2c(=S)[nH]c3c(oc4ccccc43)c2=O)c1	5.86% (active)

Structure (SMILES)	activation
CC(=O)c1ccc(NC(=O)CSC(=S)N2CCCC2)cc1	4.8% (inactive)
O=C(CSc1nc2ccccc2s1)N=Nc1c(O)[nH]c2ccccc12	-1.5% (inactive)
O=C1CCC(=O)N(O)CCCCCNC(=O)CCC(=O)N(O)CCCCCNC(=O)CCC(=O)N(O)CCCCCN1	0.23% (inactive)
O=S1(=O)c2ccc(Br)cc2OC[C@H](Cc2ccccc2)N1Cc1cn(Cc2ccccc2)nn1	-0.79% (inactive)
Cc1cc2c(C)nc(N/N=C/c3ccccc3)nc2o1	-0.61% (inactive)
Cc1ccccc1NC(=O)CCOc1ccccc1	0.95% (inactive)
COC(=O)c1cccc(Cn2ccc3ccc(-c4ccc5ccn(C(=O)C6CCCCC6)c5c4)cc32)c1	2.46% (inactive)
CC(=O)/C(=N\Nc1ccc(Cl)cc1Cl)Sc1cccc2cccnc12	-1.47% (inactive)
Cc1ccccc1C(=O)Nc1ccccc1Sc1ccccc1	-0.9% (inactive)
Cc1c(C(C)c2ccccc2O)[nH]c2ccccc12 (centres undefined)	5.82% (active)
Cc1cc(CN(C)C(=O)c2cc(COc3ccc(C)c(C)c3)on2)n[nH]1	-1.73% (inactive)
CCCCn1c(N)c(N(CC(C)C)C(=O)c2cccc(S(=O)(=O)N3CC(C)OC(C)C3)c2)c(=O)[nH]c1=O (centres undefined)	6.01% (active)
Cc1sc2nc(SCC(=O)c3ccc(O)c(O)c3)n(Cc3ccco3)c(=O)c2c1C	-0.45% (inactive)
CCCCNC(=O)C[C@@H]1C(=O)N(CCc2ccc(Cl)cc2)C2=CCCC[C@]21C(=O)OCC	-2.83% (inactive)
COCn1c(C(O)c2ccccc2)cc2ccccc21 (centres undefined)	6.22% (active)
COCCN(CCOC)S(=O)(=O)c1ccc(C(=O)Nc2nc3c(s2)CCc2ccccc2-3)cc1	-3.08% (inactive)
C=CCN1C(=O)[C@H](CC(=O)NCCCN2CCCC2=O)[C@@]2(C(=O)OCC)CCCC=C12	-0.18% (inactive)
COC(=O)c1cc(S(=O)(=O)N2CCN(C(=O)C3CCCO3)CC2)cn1C (centres undefined)	2.12% (inactive)
O=C(CNC(=O)c1ccccc1)OC(C(=O)Nc1cc([N+](=O)[O-])ccc1F)c1ccccc1 (centres undefined)	-1.31% (inactive)
Cc1nc(CNc2ncnc3ccc(-c4ccc5c(c4)OCO5)cc23)cs1	-1.68% (inactive)
CSc1ncccc1C(=O)OCC(=O)N1CCOCC1	-1.11% (inactive)
CCS(=O)(=O)N1Cc2ccccc2CC1C(=O)Nc1nc2ccc(F)cc2s1 (centres undefined)	7.31% (active)
Cc1ccc(N2C(=O)C(NC(=O)c3c(F)cccc3F)(C(F)(F)F)C3=C2CC(C)(C)CC3=O)cc1 (centres undefined)	-1.79% (inactive)

Structure (SMILES)	activation
CCCCOCCCNC(=O)C[C@H]1C[C@@]2(C(=O)OC)C(=C[C@H](C(C)(C)C)O[C@@H]2C)N(CCc2ccc(OC)c(OC)c2)C1=O	1.41% (inactive)
Cc1ccc(-c2nc(C3CCCN(S(=O)(=O)c4ccc(Br)s4)C3)no2)cc1 (centres undefined)	-1.74% (inactive)
COc1ccc(C#CCNCc2ccc(OC)cc2OC)cc1	-3.08% (inactive)
CC(=O)c1cc(-c2ccc3ccccc3c2)c(=O)n2c1CCC2	-0.26% (inactive)
O=[N+]([O-])c1cc([N+](=O)[O-])c2cccnc2c1O	3.46% (inactive)
Cc1ccc2cccc(OCCCOc3ccccc3CO)c2n1	-0.62% (inactive)
O=C(Nc1ccccc1C(=O)NCCCn1ccnc1)c1ccc(Cl)cc1Cl	-0.66% (inactive)
Cc1ccnc(NC(=O)Cn2ccc([N+](=O)[O-])n2)c1	0.29% (inactive)
C[C@H]1CN([C@@H](C)CO)C(=O)CCCn2nncc2CO[C@@H]1CN(C)C(=O)Nc1ccc(N2CCN(C)CC2)cc1	-1.4% (inactive)
c1cncc(CNc2ccnc(-c3ccc4c(c3)OCO4)n2)c1	0.49% (inactive)
O=C(NCc1ccco1)C1CCCN(S(=O)(=O)c2ccc(Cl)s2)C1 (centres undefined)	-2.39% (inactive)
COc1ccc(C2=NOC(COC(=O)c3ccc4ccccc4n3)C2)cc1 (centres undefined)	7.15% (active)
Nc1[nH]c(/C=C2/CCCCC2n2[nH]c(=O)n(-c3ccccc3)c2=O)c(Cc2ccccc2)[n+]1Cc1ccccc1 (centres undefined)	-2.89% (inactive)
Cc1cc(Br)cn2c(Cc3ccccc3C(F)(F)F)c(-c3ccc(C#N)cc3)nc12	0.68% (inactive)
COC(=O)[C@]12C[C@H](CC(=O)NCc3ccccc3)C(=O)N(Cc3ccccc3)C1=C[C@H](COCc1ccccc1)O[C@@H]2C	-1.28% (inactive)
Cc1ccc(-n2nc3c(c2NC(=O)CCC2CCCCC2)CS(=O)C3)cc1 (centres undefined)	1.64% (inactive)
CN(C)c1ccnc(Nc2ccc(F)cc2)c1C#N	1% (inactive)
CCCOC(=O)Cc1c(O)c2ccccc2[nH]c1=O	0.81% (inactive)
CC(Sc1ncnc2c1cnn2-c1ccccc1)C(=O)Nc1ccc(N2CCOCC2)cc1 (centres undefined)	1.44% (inactive)
COc1ccc(Cn2cc(COC(=O)N(C)Cc3ccccc3)nn2)cc1	-0.59% (inactive)
Cn1c(=N)n(CC(O)c2ccccc2)c2ccccc21 (centres undefined)	6.33% (active)
CC1CC(C)CN(C/C=C/c2ccccc2[N+](=O)[O-])C1 (centres undefined)	6% (active)
O=C(NC(Cc1ccccc1)C(=O)O)/C(=C\c1ccccc1)NC(=O)c1ccco1 (centres undefined)	-0.54% (inactive)

Structure (SMILES)	activation
O=C(CCS(=O)(=O)c1ccccc1)Nc1ccc(Cl)c(Cl)c1	0.35% (inactive)
N[C@@H](Cc1ccccc1)C(=O)N1CCC[C@@H]1C(=O)N1CCC2CCN(S(=O)(=O)c3ccccc3)CC21 (some centres undefined)	-1.99% (inactive)
C=C(C)C#CC(Cc1ccccc1)N(CC1CC1)/C(N)=N/C(=O)OCc1ccccc1 (centres undefined)	-4.1% (inactive)
CCCS(=O)(=O)Nc1c(C(=O)O)[nH]c2ccccc12	3.5% (inactive)
O=S(=O)(NC(=S)Nc1ccccc1)c1ccc(F)cc1	2.29% (inactive)
CC(=O)N1CCc2cc(S(=O)(=O)NCCC(=O)N3CCCC3)ccc21	1.64% (inactive)
Cc1ccc(C)c(NC(=O)CCS(=O)(=O)c2ccccc2)c1	-3.65% (inactive)
CN(CC(=O)Nc1ccc(Cl)cc1)C(=O)c1ccc(COc2ccccc2)cc1	-1.47% (inactive)
CC(C)(C)C(c1nc2ccccc2[nH]1)n1c(Cc2csc3ccccc23)nc2ccccc21 (centres undefined)	6.12% (active)
CCOC(=O)C1=C(C(=O)OCC)C2N(Cc3ccc(C#N)cc3)c3ccccc3[C@@]23C[C@@H](C(=O)OC)N(S(=O)(=O)c2ccc(F)cc2)C3=N1 (some centres undefined)	0.61% (inactive)
CCC(c1ccc(NC(=O)OC(C)(C)C)cc1)c1cc(OC)cc(OC)c1 (centres undefined)	-1.61% (inactive)
CC(=O)N1C[C@@H](CO)[C@@H](N(C)C(=O)C(C)(C)C)C[C@H]1c1ccccc1Br	-0.9% (inactive)
CCCCCN1CCCCC(NC(=O)C(C)CCC)C1=O (centres undefined)	0.16% (inactive)
C/C(=N\c1nc2ccccc2n1C)c1cc(Cl)ccc1O	4.18% (inactive)
COc1ccc(-n2c(COc3ccc(C)cc3)nnc2SCC(=O)Nc2ccc(Oc3ccccc3)cc2)cc1	-2.93% (inactive)
COc1cc(NC(=O)C2CCCN(S(=O)(=O)c3ccc(C(C)(C)C)cc3)C2)cc(OC)c1 (centres undefined)	-1.6% (inactive)
O=c1c2cc([N+](=O)[O-])ccc2nc2n1CCC2	-0.38% (inactive)
Nc1ccc2c(c1)C(O)c1ccc(Cl)cc1-2 (centres undefined)	0.07% (inactive)
CC(CCc1ccccc1)NC(=O)c1cnc(Cl)c(Cl)c1 (centres undefined)	6.18% (active)
CC(Sc1nnc(CNC(=O)c2ccccc2F)n1C)C(=O)Nc1nccs1 (centres undefined)	-0.26% (inactive)
